Hits are enriched below; roughly 2.3% of the tested compounds scored in any of these assays.
Kir21 inh = inhibitors of mouse Kir2.1 inward-rectifier potassium channel; Inward rectifier potassium channel 2 (Mus musculus), P35561; HEK293-Kir2.1, FluxOR thallium flux fluorescence; active compounds read low; B-score at 10 µM; 0.85% of 310,000 active;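 active = fluorescence ratio B-score at or below minus 3 SD of library scores, with starting-brightness B-score within 2 SD, cut at about -4.2 in these data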;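 also: channel flux triggered by added potassium and thallium sulfate stimulus; B-score of peak minus minimum fluorescence over baseline after thallium stimulus; more negative B-score means stronger Kir2.1 block with less thallium influx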
FID counter = compounds displacing fluorescent DNA intercalator, primary screen, artefact control for HCV NS3 helicase inhibitor project, biochemical, FID fluorescence. DNA fluorescent intercalator displacement. inhibition, % at 7.9 µM. 0.17% of 290,000 active. AID 1845, 2009; in the data active = inhibition above about 37%;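 also: 0% = vehicle and 100% = reference compound; higher means more ethidium bromide displaced from hairpin DNA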
PfM18AAP inh = PfM18AAP inhibitors, malaria aminopeptidase, primary screen, biochemical, QFRET, recombinant enzyme; 1.2% of 290,000 active; H-Glu-NHMec fluorogenic cleavage; inhibition, % at 7.35 µM; M18 aspartyl aminopeptidase (Plasmodium falciparum 3D7); AID 1822, 2009;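 active = inhibition above the campaign mean inhibition over all tested compounds plus 3 SD, cut at about 28% in these data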;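 also: 0% = plate median of test compound wells and 100% = 2 mM ZnCl2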
Rce1 inhib = yeast Rce1p protease inhibitors, primary screen, biochemical, fluorescence, cell-free homogeneous; CAAX prenyl protease 2 (Saccharomyces cerevisiae (strain ATCC 204508 / S288c)), Q03530; yeast membranes, quenched prenylated peptide cleavage fluorescence; calls only; 0.27% of 290,000 active; AID 2563, 2010;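 active = fall in fluorescence gain of 50% or more versus controls, with final raw signal at or below 3038400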;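 also: plate controls were neutral control wells for no effect and wells lacking membranes for full effect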
Target sequence (Q03530 whole entry, looked up): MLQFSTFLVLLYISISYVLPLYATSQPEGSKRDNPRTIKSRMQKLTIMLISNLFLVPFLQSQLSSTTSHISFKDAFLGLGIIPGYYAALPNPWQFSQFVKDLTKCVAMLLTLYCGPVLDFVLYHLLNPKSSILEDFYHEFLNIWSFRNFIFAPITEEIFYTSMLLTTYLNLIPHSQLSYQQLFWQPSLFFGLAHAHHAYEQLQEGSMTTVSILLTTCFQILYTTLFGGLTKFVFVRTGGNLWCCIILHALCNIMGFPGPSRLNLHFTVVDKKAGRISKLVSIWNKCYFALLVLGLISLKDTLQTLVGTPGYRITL
Numbers without * were called inactive; i = inactive; . = no result given; + = active, no number.

SMILES	Kir21 inh	FID counter	PfM18AAP inh	Rce1 inhib
Cc1ccc2nc(Cc3ccc(N)cc3)[nH]c2c1	-0.91	7	-1	i
Cc1cc(C)c(C)c(OCCN2CCOCC2)c1	-0.1	0	-6	i
CN(C)c1cc(NC(=O)CN2CCCC2)c2ccccc2n1	1.1	55*	-14	i
O=C(Nn1cnnc1)c1ccncc1	2	4	13	i
NCCNc1ccc(C(=O)N2c3ccccc3Sc3ccccc32)cc1[N+](=O)[O-]	-4.9*	32	6	i
O=S(=O)(c1cccs1)N1CCN(c2ccc(O)cc2)CC1	-1.3	4	37*	i
CN1C(=O)/C(=C/c2cccc(Cl)c2)Sc2ccc(C(=O)N3CCOCC3)cc21	-1.6	-43	1	+
CCn1c(SCC(=O)OC(C)C)nnc1-c1cccc(Cl)c1	-2.8	-17	-19	i
Oc1ccc(/C=N/Nc2ncnc3c2ncn3Cc2ccccc2)cc1O	-0.77	-5	39*	i
C#CCOCCOCCOCCNc1nc(N2CCN(C(=O)[C@H](Cc3cc4ccccc4[nH]3)n3cc([C@@H](N)C(C)CC)nn3)CC2)nc(N2CCN(C(=O)[C@H](Cc3cc4ccccc4[nH]3)n3cc([C@@H](N)Cc4ccc(O)cc4)nn3)CC2)n1 (some centres not stated)	1.2	41*	3	i
CC(C)(C)c1ccc(/C=N/N2C(=O)CSC2=S)cc1	-0.31	-19	31*	i
C=CCNCCCCOc1ccccc1-c1ccccc1	-5.7*	18	0	i
CCCCc1nnc2c(N(C)S(=O)(=O)c3ccccc3)nc3ccccc3n12	0.79	-3	2	i
CN(C)CCc1cc2c(c3c1ccc1ccccc13)OCO2	-11*	43*	11	i
NC(=O)c1ccccc1NC(=O)c1ccoc1	0.06	-1	-2	i
COCCN1C(=O)/C(=C/c2ccc(Oc3ccc([N+](=O)[O-])cn3)c(OC)c2)SC1=Nc1ccccc1	1.6	-1	7	+
CCCNc1nc2nc3ccccn3c(=O)c2cc1C(=O)NCCN1CCOCC1	0.51	40*	10	i
c1ccc2c(c1)oc1c(Nc3ccc(CN4CCOCC4)cc3)ncnc12	-5*	5	5	i
O=C(CN1CCN(c2ccc(O)cc2)CC1)Nc1ccc(SC(F)F)cc1	-0.15	-4	28*	i
CC(OC(=O)c1ccc2c(=O)n3c(nc2c1)CCC3)C(=O)NC1CCCCC1C (configuration not stated)	2	-30	-14	+
CC(C)c1ccc(C(C)NCCS(=O)(=O)c2ccc(Br)cc2)cc1 (configuration not stated)	-4.7*	9	4	i
Cc1cc(C)c(C)c(OCCNCc2ccccc2)c1	-5.5*	22	1	.
O=C(CSCc1cnn(-c2ccccc2)c1-n1cccc1)NCc1cccs1	-6.3*	-33	0	i
Cc1ccc(C)c(CSc2nnc(-c3cccs3)n2Cc2ccco2)c1	-5*	-36	1	i
Cc1cccc2sc(N(CCCN(C)C)C(=O)c3ccc(S(=O)(=O)N4CCc5ccccc5C4)cc3)nc12	2.2	38*	-1	i
SMILES	Kir21 inh	FID counter	PfM18AAP inh	Rce1 inhib
O=C(N/N=C/c1c[nH]c2ccccc12)c1cccc(O)c1	0.86	-3	3	i
COc1ccc(CCNC(=O)C(C)c2ccc([N+](=O)[O-])cc2)cc1 (configuration not stated)	-4.5*	0	0	.
CCOc1cccc(-c2c(C(=O)N/N=C/c3cccs3)nnn2-c2nonc2N)c1	-1	-3	-2	+
COc1ccc(C(=O)Nc2nnc(SCC(=O)NC3CC3)s2)cc1	-0.76	-12	3	.
CC1(C)CC(=O)C(C(C2=C(O)CC(C)(C)CC2=O)c2ccc(Br)s2)C(=O)C1 (configuration not stated)	-7.4*	-11	-3	i
COc1ccccc1CN(C)C(=O)c1cnc(C)cn1	0.08	-7	-4	i
CCOC(=O)CNC(=S)n1cnc(N)n1	0.33	-11	57*	i
CCc1cc(C(=O)NCC2CCCO2)sc1C (configuration not stated)	1.8	-7	0	i
COc1ccccc1CCNC(=O)COc1cccc2c1OC(C)(C)C2	-6.4*	.	.	i
Cc1ccc(S(=O)(=O)N2CCCC(C(=O)NCC3CCCO3)C2)cc1 (configuration not stated)	1	-14	-6	i
CCOC(=O)c1c(-c2ccccc2Cl)csc1NC(=O)CSc1nc(C)cc(=O)[nH]1	-0.12	-20	0	i
CCCn1c(C)cc(C)c(C#N)c1=O	-0.26	-2	-6	i
Cc1cccc(OCCN2C(=O)C(=O)c3cccc(C)c32)c1	0.33	1	23	i
CCOC(=O)c1c(C)[nH]c(C)c1C(=O)COC(=O)c1cc2ccccc2cc1O	1.4	-7	53*	i
COc1ccc(-n2nc3c(N4CCC(C(=O)NCCc5ccccc5C)CC4)nnc(C)c3c2C)cc1	1.6	8	-6	i
N#Cc1c(NC(=S)NC(=O)c2ccccc2)sc2c1CCN(CCc1ccccc1)C2	-2.1	3	2	i
CCN(Cc1nc(-c2ccc(OC)c(OC)c2)no1)C(=O)c1ccc2c(c1)OCO2	-0.49	-29	-2	i
CC(=O)c1ccc(N2CCN(C(=O)c3cccs3)C(C)C2)c(F)c1 (configuration not stated)	-0.75	-31	-3	i
COc1ccc(OCc2cc(C(=O)NC(C)c3csc(C)n3)no2)c(Cl)c1 (configuration not stated)	0.02	-40	-5	i
CN1CCc2c1nc1ccccc1c2N (tested in a mixture with another compound)	-0.62	-3	-5	i
C#CCOCCOCCOCCNc1nc(N2CCN(C(=O)[C@H](Cc3ccc(O)cc3)n3cc([C@@H](N)C(C)CC)nn3)CC2)nc(N2CCN(C(=O)[C@H](Cc3cc4ccccc4[nH]3)n3cc([C@@H](N)C(C)CC)nn3)CC2)n1 (some centres not stated)	-1.5	51*	-8	i
C/C(CCC(C)C)=N\NC(=S)Nc1cc(S(=O)(=O)N2CCOCC2)ccc1N1CCOCC1	0.27	-8	28*	i
S=C(NCc1ccncc1)Nc1ccc(Br)cc1Cl	-0.06	-4	7	i
Cc1cccn2c(=O)c3cc(C(=O)NCCN4CCOCC4)c(=N)n(CCCN4CCOCC4)c3nc12	0	79*	16	i
Oc1cccc(/C=N/Nc2ncnc3c2ncn3Cc2ccccc2)c1	3.1	-19	18	i
SMILES	Kir21 inh	FID counter	PfM18AAP inh	Rce1 inhib
COc1ccccc1/C=C(/NC(=O)c1ccccc1)C(=O)NCCCn1ccnc1	-0.43	-8	-2	i
C(=N\Nc1ccccn1)/c1c[nH]c2ccccc12	-0.27	5	21	i
COc1ccc(C(=O)c2coc3ccc(O)c(CN4CCOCC4)c23)cc1	-4.7*	3	7	i
COc1ccc(-c2ccc(SCC(=O)NC3CCCCC3)nn2)cc1OC	0.31	-31	-5	i
Cc1ccc(-n2c(N)c(C(=O)N3CCCCC3)sc2=S)cc1	0.39	-13	-25	i
Oc1ccc(/C=N/NC(=S)Nc2cccnc2)cc1O	0.79	-3	60*	i
O=C(NN=C1CCCC1)c1ccc(O)cc1O	0.32	-11	31*	i
Cc1cccc(NC(=O)NC2CCCCCCC2)c1C	1.4	-28	0	i
COc1ccc(C(C)NCCC(c2ccc(OC(C)C)cc2)c2ccccc2OC)cc1 (configuration not stated)	-6.6*	26	-9	i
CC(NCc1ccc([N+](=O)[O-])cc1)C1COc2ccccc2O1 (configuration not stated)	1.1	8	-5	i

From PubChem BioAssay
